HPGD block = qHTS Assay for Inhibitors of HPGD (15-Hydroxyprostaglandin Dehydrogenase). 15-hydroxyprostaglandin dehydrogenase [NAD(+)] (Homo sapiens), P15428. purified HPGD, NADH fluorescence kinetic, PGE2 substrate. Potency, µM, without a hit: at the highest dose activity change, negative = inhibition, hits mostly inhibitors. 4.3% of 150,000 active; active = well fitted inhibition curve with a large enough effect, not every such curve was filed as active; inconclusive = small, poorly fitted or top-dose-only effect, or another doubt; inactive = no such curve, though single readings can be large or run the other way; also: potency is read from the fitted curve at half-maximal effect; % is scaled to controls: 0 for no effect and ±100 for the full control effect
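NADH formation kinetics: reaction with 30 uM PGE2 and 1 mM NAD+ (final), 20 nM enzyme, Tris-HCl pH 8 with Tween 20, after 15 min compound preincubation at room temperature. Fluorescence change, last versus first of five reads.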
PNC assembly inh = High Content Assay for Compounds that inhibit the Assembly of the Perinucleolar Compartment; activity change (PNC), negative = inhibition, % at 10 µM; 3.1% of 140,000 active; AID 2417, 2010; PC3M PTB-GFP, PNC prevalence imaging, 16 h; active compounds read low;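 active = readout at or below -70, meaning at least 70% loss of cells showing the perinucleolar compartment, a nuclear body marking cancer cells; inconclusive = readout between -30 and a set limit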;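 also: plate controls were DMSO wells for no effect and camptothecin positive control wells for full effect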
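Compounds are pinned in duplicate onto adhered PC3M cells stably expressing GFP-tagged PTB and incubated 16 h at 37 C. Cells are then fixed, nuclei stained with Hoechst, and PNC-positive cells counted.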
HTT cytoprotect = qHTS Multiplex Assay to Identify Dual Action Probes in a Cell Model of Huntington: Cytoprotection (ATP); PC12 HTT-Q103 induced, cytoprotection, ATP luminescence, 40 h; AID 1471, 2008; Potency, µM (series often up to 56.4 µM), inactives show cytoprotection (ATP increase), usual class: activators; 0.14% of 230,000 active; also: potency is read from the fitted curve at half-maximal effect; % of control where 0% means no effect; nearly all actives have a fitted effect of over 45% in size
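Compounds were screened for protection of PC12 cells against cell death after tebufenozide induction (100 nM final) of mutant Huntingtin exon 1 (Q103) fused to GFP.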
ALDH1A1 block = qHTS Assay for Inhibitors of Aldehyde Dehydrogenase 1 (ALDH1A1); Aldehyde dehydrogenase 1A1 (Homo sapiens), P00352; Purified ALDH1A1, NADH fluorescence, propionaldehyde substrate; Potency, µM (highest dose often 75.3 µM), inactives show at the highest dose activity, negative = inhibition, hits mostly inhibitors; 7.3% of 220,000 active; active = well fitted inhibition curve with a large enough effect, not every such curve was filed as active; inconclusive = small, poorly fitted or top-dose-only effect, or another doubt; inactive = no such curve, though single readings can be large or run the other way;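 also: potency is read from the fitted curve at half-maximal effect; plate controls were no enzyme wells and a reference inhibitor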
Target sequence (P00352 whole entry, looked up): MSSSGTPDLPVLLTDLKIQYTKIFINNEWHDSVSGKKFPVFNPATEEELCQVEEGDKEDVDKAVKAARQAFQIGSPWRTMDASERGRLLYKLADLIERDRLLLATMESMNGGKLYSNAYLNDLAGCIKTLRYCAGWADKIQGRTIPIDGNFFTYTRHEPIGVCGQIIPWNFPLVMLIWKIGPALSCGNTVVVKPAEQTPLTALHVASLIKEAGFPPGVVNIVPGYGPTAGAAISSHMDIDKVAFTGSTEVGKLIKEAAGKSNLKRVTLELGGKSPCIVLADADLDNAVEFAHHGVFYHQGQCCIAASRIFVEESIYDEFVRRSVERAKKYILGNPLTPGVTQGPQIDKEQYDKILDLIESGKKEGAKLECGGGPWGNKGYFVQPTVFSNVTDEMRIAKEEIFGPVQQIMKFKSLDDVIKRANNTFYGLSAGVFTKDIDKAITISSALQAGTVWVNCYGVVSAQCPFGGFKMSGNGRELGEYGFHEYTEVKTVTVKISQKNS
GoLoco inh red = qHTS Assay for Inhibitors of RGS12 GoLoco Motif Activity (Red Fluorophore) | Gai1:RGS12 GoLoco peptide FP, rhodamine, 10 min | Potency, µM (highest dose often 61.6 µM), without a hit: at the highest dose activity, negative = inhibition, actives largely listed as inhibitors | 0.44% of 230,000 active; active = well fitted inhibition curve with a large enough effect, not every such curve was filed as active; inactive = no such curve, though single readings can be large or run the other way; also: potency is read from the fitted curve at half-maximal effect; % is scaled to controls: 0 for no effect and ±100 for the full control effect; nearly all actives have a fitted effect of over 30% in size
HTT aggregate = qHTS Multiplex Assay to Identify Dual Action Probes in a Cell Model of Huntington: Aggregate Formation (GFP); Potency, µM (titrated, usually from 46.1 µM), for the others: at the highest dose activity change, negative = inhibition, most hits filed as inhibitors; PC12 HttQ103-GFP aggregates, Acumen cytometry, 40 h; 1.1% of 220,000 active; also: potency is read from the fitted curve at half-maximal effect; % is scaled to controls: 0 for no effect and ±100 for the full control effect; nearly all actives have a fitted effect of over 60% in size
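Read-out: GFP aggregate count by laser scanning cytometer (488 nm excitation, 500-530 nm emission, 1–25 µm objects >6 SD above background). Cells: PC12, inducible HTTex1-Q103-GFP, 100 nM tebufenozide; compounds titrated.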
Starred values were filed as active, the others as inactive; ? = inconclusive; . = no result given; [ ] = dose if it differs, or a comment. Rows were chosen to be rich in hits. Some 11% of all compounds tested hit in one or more screens of this group. Unless noted, calls follow the shape of the dose curve; as a rule, active = well fitted curve in the direction sought with a large enough effect; inconclusive = small, poorly fitted or top-dose-only effect, or another doubt; inactive = no such curve, though single readings can be large; an effect the other way counts as inactive or inconclusive.

SMILES	HPGD block	PNC assembly inh	HTT cytoprotect	ALDH1A1 block	GoLoco inh red	HTT aggregate
CN(C)CCNC(=O)c1cc(Br)ccc1Cl	-4%	1	1%	8%	1%	-6%
COc1c([N+](=O)[O-])c(=O)n(-c2ccccc2)c2ccccc12	-17%	25	.	-1%	0%	20%
COC(=O)c1ccc(=O)n(CC(=O)c2ccc(Cl)cc2)c1	.	.	-35%	5%	4%	20%
Cn1c(=O)c2c(nc(Br)n2CC(=O)C23CC4CC(CC(C4)C2)C3)n(C)c1=O	-16%	?	-2%[0.074 µM]	11µM*	14%	-9%
CCc1ccc(NC(=O)CCNS(=O)(=O)c2cccc3nonc23)cc1	0%	59	6%	22µM*	2%	7%
Cc1cc(C)c(NC(=O)c2ccc(CN3CCc4ccccc4C3)cc2)c(C)c1	0%	25	-21%	3%	1%	?
COC(=O)C(C(C)=O)C(NC(=O)OC(C)(C)C)c1ccccc1 (stereo not given)	-3%	.	?	1%	-8%	.
CS(=O)(=O)Nc1cccc(-c2nccc(NCc3cccs3)n2)c1	.	.	-19%	?	11%	.
CCCCOc1ncnc2c1[nH]c1ccccc12	?	-6	-115%	?	3%	4µM*
O=S(=O)(c1ccc(-c2nnc(SCc3ccccc3)o2)cc1)N1CCCC1	-9%	3	-10%	-15%	4%	11%
CCN(CC)c1cccc(OC2=NS(=O)(=O)c3ccccc32)c1	.	-24	0%	22µM*	.	23%
Nc1ccc(N(S(=O)(=O)c2ccccc2)S(=O)(=O)c2ccccc2)c(Cl)c1	-1%	.	6%[10 µM]	-12%[13.5 µM]	4%[14.2 µM]	.
CC1=CC(=O)N(c2ccc(C)cc2)C1c1ccc(Cl)cc1 (stereo not given)	22µM*	33	.	-2%	-27%	13%
CCCCC(=O)NC(c1cccs1)c1cc(Cl)c2cccnc2c1O (stereo not given)	.	.	-57%[10 µM]	7.1µM*	5%	-42%[9.22 µM]
Cc1nn(CC(O)CN2c3ccccc3Sc3ccccc32)c(C)c1Br (stereo not given)	-9%	?	18%[10 µM]	7%	-6%	-21%
CCN1C(=O)C(NC(C)=O)c2cc(Br)ccc21 (stereo not given)	1%	-7	-5%	?	-3%	-1%
Cc1cccc(-n2c(-c3ccoc3C)n[nH]c2=S)c1	25µM*	20	10%[10 µM]	-3%	20%	?
CCN(CC)c1ccc(C=C2C(=O)OC3(CCCC3)OC2=O)cc1	?	?	?	0.71µM*	206%	1%
COc1ccc(C2NC(C(=O)O)Cc3c2[nH]c2ccccc32)cc1OC (stereo not given)	-23%	-98*	-14%	?	-9%	9%
COc1ccc(/C(O)=C2\C(=O)C(=O)N(c3cc(C)on3)C2c2ccccc2OC)cc1 (stereo not given)	-24%	-14	-11%	22µM*	-5%	1%
COc1cccc(C(CC(=O)NCc2ccco2)NS(=O)(=O)c2ccc(C)cc2)c1OC (stereo not given)	-9%	-21	10%[10 µM]	20µM*	-6%	2%
S=c1[nH]nc(Nc2ccccc2Cl)s1	.	.	-22%	1.4µM*	-8%	2%
COC(=O)[C@@]1(Cc2ccc(F)cc2)[C@H]2c3cc(C(=O)N(C)C)n(Cc4ccc(Cl)c(C(F)(F)F)c4)c3C[C@H]2CN1C(=O)c1ccccc1	-15%	.	-60%	0%	7%	.
O=C(COc1ccccc1)NCC(=O)Nc1cccc2ccccc12	-19%	-15	-7%[1.9 µM]	9%	6%	0%
CCN(CC)S(=O)(=O)c1ccc(-c2nnc(SC)o2)cc1	-15%	-26	-23%	?	-3%	-11%
